Rows were chosen to be rich in hits. Some 3.8% of all compounds tested hit in one or more screens of this group.
TIM10 inh: TIM10 yeast growth inhibition; S. cerevisiae TIM10 strain growth, BacTiter-Glo luminescence, 24 h; AID 463195; inhibition, % at 10 µM; 330,000 compounds, 1.4% hits;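 active = inhibition of 40% or more at the single tested concentration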;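 note: wild-type TIM10 isogenic control strain grown at permissive 25 °C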
PfHsp90 set2: reduces growth (ATP signal) of yeast expressing P. falciparum Hsp90; S. cerevisiae expressing PfHsp90, BacTiter-Glo ATP, 48 h; yeast lacking PDR1 and PDR3 efflux regulators; inhibition, % at 9.4 µM; 310,000 compounds, 0.32% hits;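 active = every replicate shows inhibition above about 80%, whatever the replicate mean, limit read from the data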;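 note: 0% = DMSO neutral controls and 100% = 20 µM radicicol positive controls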
tim23-1 inh: growth inhibitors of tim23-1 mutant yeast; S. cerevisiae tim23-1 growth, BacTiter-Glo luminescence, 24 h; inhibition, % at 20 µM; 330,000 compounds, 1.3% hits;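 active = growth inhibition of the mutant yeast at or above 50%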;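 note: temperature-sensitive mutant grown at 25 °C; plate controls were DMSO-treated mutant yeast for no effect and medium wells lacking yeast for full effect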
B2AR ag: activates human beta-2 adrenergic receptor causing internalization; P07550; Am2.2-beta2AR cells, FAP receptor internalization, flow cytometry; response, % (no concentration beside the values); 340,000 compounds, 0.43% hits;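 active = response above a set limit, near 3 SD of response in nonfluorescent compounds, cut at about 42% in these data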
Target sequence (P07550 whole entry, looked up): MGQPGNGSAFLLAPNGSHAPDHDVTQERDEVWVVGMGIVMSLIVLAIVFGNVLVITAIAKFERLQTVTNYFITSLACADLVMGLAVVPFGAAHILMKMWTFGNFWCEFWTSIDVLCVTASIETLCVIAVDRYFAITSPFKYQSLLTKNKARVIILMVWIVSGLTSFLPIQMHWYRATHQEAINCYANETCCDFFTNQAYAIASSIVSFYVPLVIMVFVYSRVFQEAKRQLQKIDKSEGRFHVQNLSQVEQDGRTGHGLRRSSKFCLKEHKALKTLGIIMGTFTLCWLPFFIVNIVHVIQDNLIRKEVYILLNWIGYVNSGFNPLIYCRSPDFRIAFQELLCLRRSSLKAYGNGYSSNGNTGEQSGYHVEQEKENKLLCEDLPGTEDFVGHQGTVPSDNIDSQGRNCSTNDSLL
tim10-1 inh: growth inhibitors of tim10-1 mutant yeast. S. cerevisiae tim10-1 ts strain growth, BacTiter-Glo, 24 h. inhibition, % at 20 µM. 330,000 compounds, 2.2% hits. AID 463190;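 active = inhibition of at least 40%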;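 note: mutant grown at 25 °C; 0% = DMSO wells with yeast and 100% = wells holding no yeast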
tim23-1 confirm: confirmation of tim23-1 mutant yeast growth inhibitors | S. cerevisiae tim23-1 growth, BacTiter-Glo luminescence, 24 h | shares compounds with tim23-1 inh | inhibition, % at 20 µM | 4,400 compounds, 83% hits;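 active = inhibition above about 39% in either of two replicate wells at 20 µM, limit read from the data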;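 note: temperature-sensitive tim23-1 mutant grown at 25 °C; 0% = DMSO wells with yeast and 100% = medium wells without yeast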
B2AR ag CP1: activates human beta-2 adrenergic receptor; 1,100 compounds, 25% hits; percent response (surface receptor), % at 10 µM; AID 540358; shares compounds with B2AR ag; Am2.2-beta2AR cells, FAP surface receptor, flow cytometry; active compounds read low;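 active = surface receptor percent response at or below 58%, roughly 3 SD from nonfluorescent compounds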
B2AR FAP counter: fluorescence artifact in beta-2AR agonist FAP counterscreen; shares compounds with B2AR ag; Am2.2 cells, FAP fluorogen flow cytometry; active compounds read low; calls only at 10 µM; 1,100 tested, under 10 active; AID 588765;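 active = percent response below a set limit in fluorescence channel 1 and below 50% in channel 8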
Starred values were filed as active, the others as inactive; i = inactive; . = no result given.

SMILES | TIM10 inh | PfHsp90 set2 | tim23-1 inh | B2AR ag | tim10-1 inh | tim23-1 confirm | others
CC(C)(C)c1ccc(O)c(N=Cc2c(O)ccc3ccccc23)c1 | 37 | -15 | 51* | -324 | 14 | 54*
COC(=O)C1=C(c2cccc(OCc3ccccc3)c2)C[C@@H]2CC[C@H]1N2C(=O)NCc1cccc(F)c1 | 29 | -3 | 31 | 54* | 23 | . | B2AR ag CP1=46*;B2AR FAP counter=i
N#Cc1ccccc1Cn1cc(C(=O)c2cccs2)c2ccccc21 | 22 | 5 | 61* | -6 | 8 | 13
CNCCc1ccccc1 | -10 | . | -9 | . | -7 | .
CCOC(=O)C(O)(c1ccc(N(C)C(=O)c2ccc(Cl)c(Cl)c2)cc1)C(F)(F)F (configuration not stated) | -16 | -18 | 13 | 1 | 13 | .
OC(CNCc1ccccc1)c1ccc(Cl)cc1 (configuration not stated) | . | -19 | . | -2 | . | . | B2AR ag CP1=98;B2AR FAP counter=i
COc1ccc(-c2nn(CCC#N)cc2C(=O)Nc2ccc(C(C)=O)cc2)cc1[N+](=O)[O-] | 10 | -15 | 0 | -6 | 8 | .
COc1cc(/C=C/[N+](=O)[O-])ccc1OC(=O)c1cccnc1 | 34 | 109* | 85* | 25 | -63 | -25
N#CC(C#N)=C(C#N)c1ccc(Nc2ccccc2)cc1 | -21 | 0 | 57* | 14 | 16 | 20
O=C(c1cccs1)c1cn(Cc2ccccc2Cl)c2ccccc12 | 18 | 6 | 14 | 12 | 24 | .
CNCCC(Oc1ccc(C(F)(F)F)cc1)c1ccccc1 (configuration not stated) | 8 | 0 | 8 | 9 | 11 | . | B2AR ag CP1=109;B2AR FAP counter=i
CC12C(C(=O)O)C1(c1ccccc1)C2C(=O)O (configuration not stated) | . | -4 | . | -4 | . | .
CN(C)CC(C(=O)Cc1ccccc1)c1ccccc1 (configuration not stated) | . | . | . | 16 | . | .
OC(c1cccc(Cl)c1)(c1cccc(Cl)c1)C1CN2CCC1CC2 (configuration not stated) | 3 | -6 | -3 | 59* | 4 | . | B2AR ag CP1=90;B2AR FAP counter=i
CN(C)c1ccc(/C=C/[N+](=O)[O-])cc1 | 2 | -23 | 46 | 36 | 12 | .
NS(=O)(=O)c1ccc(N=Cc2c(O)n(C3CCCCC3)c(=O)n(C3CCCCC3)c2=O)cc1 | 32 | -6 | 52* | 7 | 24 | 46*
N#Cc1ccc(NC(=O)CN2C(=O)NC3(CCCCCCC3)C2=O)cc1Cl | 3 | 7 | 8 | 3 | -4 | .
CCOC(=O)CSc1ccc(C(=O)N2CCC3(CC2)OCCO3)cc1[N+](=O)[O-] | 0 | -4 | 15 | 3 | 12 | .
